Data from PubChem BioAssay (Tox21).
Results filed as inconclusive are left out. Active and inactive are the calls of the source. Unless noted, the call rests on the fitted dose curve.

How the values were obtained:
[1] = qHTS assay to identify small molecule agonists of the vitamin D receptor (VDR) signaling pathway - cell viability counter screen (AID 743224; active means well fitted curve in the direction sought with a large enough effect in the repeat runs; an effect the other way counts as inactive or inconclusive; further: nearly all actives have a fitted effect of over 50% in size; further: potency means the concentration at half of the fitted maximal effect; on activity change, negative = cytotoxicity: series mostly up to about 63 µM; on the % scale 0 is the no-effect control and ±100 the full control effect)
Method in brief: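 VDR-bla cells were preincubated 4 h at 37C/5% CO2, then exposed to compounds for 16 h. After the 2 h room-temperature bla FRET read, CellTiter-Glo was added to the same wells and luminescence read after 30 min.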

[2] = qHTS assay to identify small molecule antagonists of the vitamin D receptor (VDR) signaling pathway - cell viability counter screen (AID 743225; active means well fitted curve in the direction sought with a large enough effect in the repeat runs; an effect the other way counts as inactive or inconclusive; further: on the % scale 0 is the no-effect control and ±100 the full control effect; nearly all actives have a fitted effect of over 50% in size)
Method in brief: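 Viability counter screen run in the same wells as the beta-lactamase reporter assay: HEK 293T VDR-UAS-bla cells, 16 h compound exposure at 37C with 3 nM (final) 1-alpha,25-dihydroxyvitamin D3. CellTiter-Glo luminescence, 30 min, room temperature.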

[3] = qHTS assay to identify small molecule agonists of the NFkB signaling pathway - cell viability counter screen (AID 1159515); further: series mostly up to about 61 µM; on the % scale 0 is the no-effect control and ±100 the full control effect; nearly all actives have a fitted effect of over 55% in size
Method in brief: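 NFkB-bla ME-180 cells, 2,000/well, were plated overnight at 37 C, 5% CO2, then exposed to compounds in DMSO for 5 hr. After the bla FRET read, CellTiter-Glo was added to the same wells; luminescence was read after 30 min at room temperature.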

[4] = qHTS assay to identify small molecule agonists of the endoplasmic reticulum stress response signaling pathway (AID 1159516; active means well fitted activation curve with a large enough effect in the signal ratio in the repeat runs, not every such curve was filed as active; the % refers to the signal ratio; further: on the % scale 0 is the no-effect control and ±100 the full control effect)
Method in brief: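 CellSensor ESRE-bla HeLa cells, carrying a beta-lactamase reporter driven by the ER stress response element, were plated overnight and exposed to compounds for 5 hr at 37 C. Reporter activity was read as FRET substrate fluorescence after 2 hr at room temperature.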

[5] = qHTS assay to identify small molecule agonists of the endoplasmic reticulum stress response signaling pathway - cell viability counter screen (AID 1159517); further: series mostly up to about 61 µM; on the % scale 0 is the no-effect control and ±100 the full control effect; nearly all actives have a fitted effect of over 50% in size
Method in brief: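 Cells, HeLa ESRE-bla; density, 1,500/well; dosing, 5 hr at 37 C, 5% CO2; readout, CellTiter-Glo luminescence after 30 min RT.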

[6] = qHTS assay to identify small molecule antagonists of the retinoid-related orphan receptor gamma (ROR-gamma) signaling pathway - cell viability counter screen (AID 1159520; active means well fitted curve in the direction sought with a large enough effect in the repeat runs; an effect the other way counts as inactive or inconclusive; further: on the % scale 0 is the no-effect control and ±100 the full control effect; nearly all actives have a fitted effect of over 50% in size)
Method in brief: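 Cytotoxicity was read from cellular ATP (CellTiter-Glo luminescence) after 16 hr at 37 C with 1 uM doxycycline induction. The inducer was added 2 hr after compound transfer to Tet-on ROR gamma CHO cells.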

[7] = qHTS assay to identify small molecule agonists of the AP-1 signaling pathway (AID 1159526); further: on the % scale 0 is the no-effect control and ±100 the full control effect
[8] = target: Retinoic acid receptor RXR-alpha (Homo sapiens) (UniProt P19793); assay: qHTS assay to identify small molecule agonists of the RXR signaling pathway (AID 1159527); further: on the % scale 0 is the no-effect control and ±100 the full control effect; nearly all actives have a fitted effect of over 35% in size
Method in brief: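 Agonist mode; 9-cis retinoic acid positive control. HEK 293T UAS-bla reporter cells, 2% charcoal-stripped FBS, 16 hr compound exposure at 37 C/5% CO2. LiveBLAzer B/G FRET substrate 2 hr RT; ex 405, em 460/530 nm.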

[9] = qHTS assay to identify small molecule agonists of the AP-1 signaling pathway - cell viability counter screen (AID 1159525); further: nearly all actives have a fitted effect of over 55% in size; further: potency means the concentration at half of the fitted maximal effect
Method in brief: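 Luminescent ATP readout (Cell Titer Glo, 30 min RT), normalised to DMSO and tetra n-octyl ammonium bromide controls. Cells were ME-180 AP-1-bla in 0.5% dialyzed FBS Opti-MEM, with a 5 h, 37 °C compound exposure.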

[10] = target: Nuclear receptor ROR-gamma (Homo sapiens) (UniProt P51449); assay: qHTS assay to identify small molecule antagonists of the retinoid-related orphan receptor gamma (ROR-gamma) signaling pathway (AID 1159521; active means well fitted curve in the direction sought with a large enough effect in the repeat runs; an effect the other way counts as inactive or inconclusive)
Method in brief: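 Luminescence readout (ONE-Glo, 30 min RT) after 16 h doxycycline induction; loss of signal scored as antagonism. CHO cells with TET-inducible RORγ and RORE-LUC reporter; compounds added 2 h before 1 uM final doxycycline.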

Sequence of Retinoic acid receptor RXR-alpha (Homo sapiens) (P19793 whole entry, looked up): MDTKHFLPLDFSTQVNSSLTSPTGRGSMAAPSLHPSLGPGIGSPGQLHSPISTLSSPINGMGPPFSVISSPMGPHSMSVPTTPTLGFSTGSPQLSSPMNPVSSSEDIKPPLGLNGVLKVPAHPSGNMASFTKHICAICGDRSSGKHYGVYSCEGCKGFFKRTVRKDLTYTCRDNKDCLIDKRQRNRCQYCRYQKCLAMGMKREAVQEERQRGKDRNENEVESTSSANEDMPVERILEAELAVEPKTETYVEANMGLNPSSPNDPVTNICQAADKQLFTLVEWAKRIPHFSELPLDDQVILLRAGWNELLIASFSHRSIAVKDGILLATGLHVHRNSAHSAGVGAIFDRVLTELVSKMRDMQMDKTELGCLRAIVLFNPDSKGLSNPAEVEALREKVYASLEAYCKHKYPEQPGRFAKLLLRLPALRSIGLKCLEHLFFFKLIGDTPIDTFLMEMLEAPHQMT

O=C(O)c1ccc(S(=O)(=O)O)cc1C(=O)O
inactive: Potency [1] | Potency [2] | Potency [3] | Potency [4] | Potency [5] | Potency [6] | Potency [7] | Potency [8]

CNCCCN1c2ccccc2CCc2ccccc21
inactive: Potency [3] | Potency [4] | Potency [5] | Potency [6] | Potency [9]
active: Potency [1] 15 µM

Cc1oc(-c2ccccc2)nc1CCOc1cccc2c1ccn2CCC(=O)O
inactive: Potency [1] | Potency [2] | Potency [3] | Potency [4] | Potency [5] | Potency [6] | Potency [9]

Cc1ccc(N=Nc2c(O)c(C(=O)O)cc3ccccc23)c(S(=O)(=O)O)c1
inactive: Potency [1] | Potency [2] | Potency [3] | Potency [4] | Potency [5] | Potency [6] | Potency [9]

COc1cccc(N(C)C(=S)Oc2ccc3c(c2)CCCC3)n1
inactive: Potency [1] | Potency [2] | Potency [3] | Potency [4] | Potency [5] | Potency [6] | Potency [9] | Potency [7]

CC(COCCO)OCCO (stereo not drawn)
inactive: Potency [1] | Potency [2] | Potency [3] | Potency [4] | Potency [5] | Potency [6] | Potency [9]

NCC(=O)CCC(=O)O
inactive: Potency [1] | Potency [2] | Potency [3] | Potency [4] | Potency [5] | Potency [6] | Potency [7] | Potency [8]

CC(C)(C)OCC1CO1 (stereo not drawn)
inactive: Potency [1] | Potency [2] | Potency [3] | Potency [4] | Potency [5] | Potency [6] | Potency [7] | Potency [8]

CN(C)CCN(Cc1ccc(Cl)cc1)c1ccccn1
inactive: Potency [2] | Potency [3] | Potency [4] | Potency [5] | Potency [6] | Potency [9]

CCCCc1ncc(/C=C(\Cc2cccs2)C(=O)O)n1Cc1ccc(C(=O)O)cc1
inactive: Potency [1] | Potency [2] | Potency [3] | Potency [4] | Potency [5] | Potency [6] | Potency [9] | Potency [8]

COc1ccc2cccc(CCNC(C)=O)c2c1
inactive: Potency [1] | Potency [2] | Potency [3] | Potency [4] | Potency [5] | Potency [6] | Potency [9] | Potency [7]

CN(C)CCN(Cc1ccccc1)c1ccccn1
inactive: Potency [1] | Potency [2] | Potency [3] | Potency [4] | Potency [5] | Potency [6] | Potency [9] | Potency [8]

COS(=O)(=O)C(F)(F)F
inactive: Potency [2] | Potency [3] | Potency [4] | Potency [5] | Potency [6] | Potency [9]

O=C1[C@H]2CCCC[C@H]2C(=O)N1CCCCN1CCN(c2nsc3ccccc23)CC1
inactive: Potency [1] | Potency [2] | Potency [3] | Potency [4] | Potency [5] | Potency [6] | Potency [9] | Potency [7]

CCCNCC(O)COc1ccccc1C(=O)CCc1ccccc1 (stereo not drawn)
inactive: Potency [2] | Potency [3] | Potency [4] | Potency [5] | Potency [6] | Potency [9]

C[N+](C)(C)CCOC(=O)CCC(=O)OCC[N+](C)(C)C
inactive: Potency [1] | Potency [2] | Potency [3] | Potency [4] | Potency [5] | Potency [6] | Potency [7] | Potency [8]

O=C(c1ccc(F)cc1)C1CCN(CCn2c(=S)[nH]c3ccccc3c2=O)CC1
inactive: Potency [2] | Potency [3] | Potency [4] | Potency [5] | Potency [6] | Potency [9]

CCO[Si](CCCCl)(OCC)OCC
inactive: Potency [2] | Potency [3] | Potency [4] | Potency [5] | Potency [6] | Potency [9] | Potency [7]

CCCCCCCCCCCCCCOS(=O)(=O)O
active: Potency [1] 43.6 µM | Potency [9] 54.9 µM
inactive: Potency [3] | Potency [4] | Potency [5] | Potency [6]

C/C(=C(\CCOP(=O)(O)O)SC(=O)c1ccccc1)N(C=O)Cc1cnc(C)nc1N
inactive: activity change, negative = cytotoxicity [1] -3.71% [at 5.95 µM] | viability change, negative = cytotoxic [2] 2.62% [at 6.95 µM] | activity, negative = cytotoxic [3] 2.97% [at 6.95 µM] | activation [4] -0.946% [at 6.95 µM] | activity change, negative = cytotoxicity [5] 8.35% [at 6.95 µM] | activity, negative = cytotoxicity [6] -0.156% [at 8.39 µM] | activation [7] -6.29% [at 6.97 µM] | activation [8] 7.58% [at 6.98 µM]

COC(=O)c1ccc(I)cc1S(=O)(=O)NC(=O)Nc1nc(C)nc(OC)n1
inactive: Potency [1] | Potency [2] | Potency [3] | Potency [4] | Potency [5] | Potency [6] | Potency [7]

O=C(Nc1ccccc1)c1ccccc1O
inactive: Potency [2] | Potency [3] | Potency [4] | Potency [5] | Potency [10] | Potency [9] | Potency [7] | Potency [8]

CC[N+](C)(CC)CCOC(=O)C(O)(c1ccccc1)C1CCCCC1 (stereo not drawn)
inactive: Potency [1] | Potency [2] | Potency [3] | Potency [4] | Potency [5] | Potency [6] | Potency [7] | Potency [8]

CC(C)(O)c1ccc(CNC(=O)c2cccnc2Oc2ccc(F)cc2)cc1
inactive: Potency [1] | Potency [2] | Potency [3] | Potency [4] | Potency [5] | Potency [6] | Potency [7]

CCC(C)(C)CC
inactive: Potency [2] | Potency [3] | Potency [4] | Potency [6] | Potency [10] | Potency [8]

CC/C=C\CCOC(=O)CC
inactive: Potency [1] | Potency [2] | Potency [3] | Potency [4] | Potency [5] | Potency [6] | Potency [7] | Potency [8]
